PubChem BioAssay AID652257 (The Scripps Research Institute Molecular Screening Center, 2013)
Hit rate of the full screen: of about 370,000 compounds, about 4,800 (1.3%) were called active. The full list was thinned out, with actives kept by preference. A number with no mark means an inactive call.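 How the source made its calls: active means inhibition above about 21% made by adding two undisclosed values (limit read from the data); inactive means the rest.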

These compounds were tested against Protein arginine N-methyltransferase 1 (Homo sapiens) (UniProt Q99873) (assay: human PRMT1 activity-probe blockers – biochemical, fluorescence polarization, primary screen (AID 652257)). Conditions: recombinant PRMT1, activity-based probe fluorescence polarization; at 2.79 µM; hits give high values.
Chain of Protein arginine N-methyltransferase 1 (Homo sapiens) (Q99873 whole entry, looked up): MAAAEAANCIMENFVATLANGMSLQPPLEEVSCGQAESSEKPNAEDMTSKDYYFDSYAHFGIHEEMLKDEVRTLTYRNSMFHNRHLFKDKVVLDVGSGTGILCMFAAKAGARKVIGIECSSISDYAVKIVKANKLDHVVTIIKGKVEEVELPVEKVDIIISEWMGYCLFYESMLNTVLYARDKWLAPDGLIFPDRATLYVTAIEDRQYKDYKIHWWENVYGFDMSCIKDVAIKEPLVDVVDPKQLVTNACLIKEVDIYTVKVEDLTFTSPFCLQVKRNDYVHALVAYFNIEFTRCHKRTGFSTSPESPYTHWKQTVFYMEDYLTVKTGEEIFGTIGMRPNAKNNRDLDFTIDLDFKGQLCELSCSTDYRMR

SMILES | inhibition
O=C(c1ccc(Cl)s1)N(Cc1nnc(-c2ccccc2Cl)o1)C1CC1 | 1.28%
Cc1cc(NC(=O)C(C)SCC(=O)Nc2cccc(S(=O)(=O)N3CCCCCC3)c2)no1 (stereo not drawn) | 71.1% (active)
COc1ccc(-c2cc(-c3nnc(SCC(=O)Nc4cccc5ccccc45)n3N)[nH]n2)cc1 | 2.25%
O=C(O)C#Cc1cccc2ccccc12 | -1.9%
O=C(CN1CCN(c2ccccc2O)CC1)NC(=O)NCc1ccccc1 | -0.8%
c1cncc(CNc2ccnc(-c3ccc4c(c3)OCO4)n2)c1 | -4.36%
N#Cc1ccc(C(C(=O)NCc2ccccc2)n2c(=O)c(-c3ccco3)nc3ccccc32)cc1 (stereo not drawn) | 20.9%
O=S(=O)(c1ccc(Sc2nnc3ccccn23)nc1)N1CCOCC1 | 65.8% (active)
Cc1cc2c(c(=O)n1C)C(C(C)C)C(C#N)=C(N)O2 (stereo not drawn) | 2.55%
COC(=O)c1ccccc1SC1CC(=O)N(c2cccc(C)c2)C1=O (stereo not drawn) | 57.3% (active)
Cc1cc(NC(=O)CCN2CCN(Cc3ccccc3)CC2)ccc1Br | 0.6%
CCC(=O)Nc1c(S(=O)(=O)c2ccccc2)c2nc3ccccc3nc2n1Cc1ccccc1 | 0.02%
Cc1nnc(SCC(=O)NC2CCCC2)s1 | -0.7%
CC1(C)SC2c3ccccc3C(=O)N2[C@@H]1C(=O)NCc1ccco1 (stereo partly drawn) | 2.92%
Nc1[nH]c(/C=C2/CCCCC2n2[nH]c(=O)n(-c3ccccc3)c2=O)c(Cc2ccccc2)[n+]1Cc1ccccc1 (stereo not drawn) | -2.27%
C=CCSc1nnc(N2C(=O)C(O)=C(C(=O)c3ccco3)C2c2ccc(F)cc2)s1 (stereo not drawn) | 14.8%
C1CC1Cc1noc(CN2CCN(CC3CC3)CC2)n1 | -0.03%
C=CCN1C(=O)c2ccc(C(=O)N3CCC(C(=O)OCC)CC3)cc2C1=O | -1.32%
CC(C)(C)NC(=O)CSC(=Nc1ccccc1F)NC#N | 8.54%
Brc1ccccc1C1N=C(c2ccccc2)NO1 (stereo not drawn) | 3.27%
COC(=O)[C@]12C[C@H](CC(=O)NCc3cccc4ccccc34)C(=O)N(CCc3ccc(OC)c(OC)c3)C1=C[C@H](C1CCCC1)O[C@@H]2C | -7.72%
Cc1ccccc1-c1ccc2c(c1)O[C@@H](CN(C)Cc1ccc(C(=O)O)cc1)[C@@H](C)CN([C@H](C)CO)S2(=O)=O | -1.8%
C=CCN1C(=O)[C@@H](CC(=O)NCCCCc2ccccc2)[C@]2(C(=O)OCC)CCCCC/C=C/12 | 1.83%
COc1ccccc1NC(=O)/C=C/C(N)=O | 62.4% (active)
COc1cccc(N(C)C(=O)[C@@H](C)[C@@H](O)c2ccc3ccccc3c2)c1 | -1.81%
Cc1c(NC(=O)CCCOc2ccccc2)cccc1[N+](=O)[O-] | 2.67%
CCN(C(=O)Nc1cccc2ccccc12)c1ccccc1 | 9.59%

SMILES | inhibition
N#CCC(=O)N/N=C/c1ccc(SCC(=O)Nc2ccccc2)o1 | 4.99%
CCS(=O)(=O)Nc1cc(C(=O)OC)ccc1C(=O)OC | 4.51%
CC(c1c[nH]c2ccccc12)c1c(-c2ccccc2)n(C)c2ccccc12 (stereo not drawn) | 8.87%
CCCCN1CCN(C(=O)c2ccc3c(c2)NC(=O)C(C)(C)O3)CC1 | -4.36%
COc1ccc(N2C(=O)/C(=C\c3ccco3)N=C2SCC(N)=O)cc1Cl | 25.5% (active)
Cc1c(C(C)c2ccccc2O)[nH]c2ccccc12 (stereo not drawn) | 2.86%
C=CCC(NCc1ccco1)c1ccc(OC)cc1 (stereo not drawn) | -0.85%
COc1cc(/C=C/C(=O)n2cnc3ccccc32)cc(OC)c1OC | 5.15%
O=C(CSc1ncn[nH]1)Nc1ccnc2ccccc12 | 0.32%
C=CCn1c(=NC(=O)c2cccs2)sc2cc(NC(C)=O)ccc21 | 4.42%
Cc1ccc(S(=O)(=O)NCCC(c2ccccc2)c2ccccc2)cc1C(=O)O | -5.2%
Cc1ccccc1CN1C[C@@H]2C[C@@H](c3ccc4nsnc4c3)N3CCC[C@@]23C1=O | 1.62%
O=C(O)c1c(NC(=O)N2CCCC2)sc2c1CCCC2 | 4.25%
CCN1C(=O)[C@H]2[C@@H](c3ccccc3)N[C@]3(CCCN(Cc4ccc(C)cc4)C3=O)[C@H]2C1=O | -1.43%
COc1ccc(C(=O)OCCN2CCN(C3CN(Cc4cn(Cc5ccccc5F)nn4)S(=O)(=O)C3)CC2)cc1OC (stereo not drawn) | -2.53%
COC(=O)C1CN(CC(C)C)CCS(=O)(=O)N1Cc1ccc(F)cc1 (stereo not drawn) | 1.47%
CCOC(=O)C(=O)N(Cc1ccccc1)c1ccccc1C(=O)Nc1cc(OC)ccc1OC | -1.5%
CCCOc1ccc(Oc2c(Cl)cnn(Cc3cccc4ccccc34)c2=O)cc1 | 1.97%
COC(=O)[C@@]12CCCCC=C1N(CCc1ccc(Cl)cc1)C(=O)[C@H]2CC(=O)NCc1ccc(OC)c(OC)c1 | 1.14%
CC(C)C(C#CC1CC1)N(Cc1ccc2c(c1)OCO2)C(N)=NC(=O)/C=C/c1cccc(C(F)(F)F)c1 (stereo not drawn) | 1.58%
O=S(=O)(NC1CC1)c1ccc2c3c(cccc13)CC2 | -2.46%
Brc1ccccc1C1Nc2cccc3cccc(c23)N1 | 39.4% (active)
O=C(Nc1ccccc1)c1nnsc1S(=O)(=O)c1ccc(Cl)cc1 | 89.9% (active)
Cc1cccc(CS(=O)(=O)c2ncc(Cl)c(C(=O)Nc3ccc(F)cc3)n2)c1 | 31.4% (active)
Cc1c(NC(=O)/C=C/C(=O)O)cccc1[N+](=O)[O-] | 70.3% (active)
CN(C)S(=O)(=O)c1cccc(-c2nn(-c3ccccc3)cc2/C=C2\SC(=S)N(CC(=O)O)C2=O)c1 | 28.2% (active)
